From the supplement of paper PMC13380429

System: Vero E6 infected with SARS-CoV-2
Assay: inhibition of SARS-CoV-2 cytopathic effect; higher = more antiviral protection, active = above 15
Conditions: 48 h

Measured: inhibition of SARS-CoV-2 cytopathic effect

O=c1[nH]cnc2c1ncn2[C@H]1CC[C@@H](CO)O1 [didanosine]
inactive: 1 nM 0.07% | 8.33 nM -2.03% | 100 nM 2.16% | 833.33 nM 3.97% | 10000 nM -1.54%

CCCN1CCCC[C@H]1C(=O)Nc1c(C)cccc1C [ropivacaine]
inactive: 1 nM 1.32% | 8.33 nM 1.42% | 100 nM 2.5% | 833.33 nM 3.09% | 10000 nM -1.63%

Cc1ccc([N+](=O)[O-])cc1S(=O)(=O)N(C)/N=C/c1cnc2ccc(Br)cn12
inactive: 1 nM 0.29% | 8.33 nM -0.13% | 100 nM -5.92% | 833.33 nM -16.5% | 10000 nM -5.86%

C=C1CC[C@H](O)C/C1=C/C=C1\CCC[C@]2(C)[C@@H]([C@H](C)/C=C/[C@H](C)C(C)C)CC[C@@H]12 [ergocalciferol]
inactive: 1 nM 0.88% | 8.33 nM 0.86% | 100 nM 0.95% | 833.33 nM 0.55% | 10000 nM 0.72%

O[C@@H](CN1CCNCC1)Cn1c2ccc(Br)cc2c2cc(Br)ccc21 [BAX-channel-blocker]
inactive: 1 nM 10.2% | 8.33 nM 4.29% | 100 nM 2.27% | 833.33 nM 2.49% | 10000 nM -21.9%

COC(=O)[C@@H](N)CS [mecysteine]
inactive: 1 nM 2.04% | 8.33 nM -0.66% | 100 nM -0.44% | 833.33 nM 2.25% | 10000 nM 2.07%

Cc1cccc(C)c1NC(=O)CC12CCCN1CCC2 [pilsicainide]
inactive: 1 nM 0.34% | 8.33 nM 2.77% | 100 nM 4.31% | 833.33 nM 6.65% | 10000 nM -1.57%

CNCc1cc(-c2ccccc2F)n(S(=O)(=O)c2cccnc2)c1 [vonoprazan]
inactive: 1 nM -3.91% | 8.33 nM -1.43% | 100 nM -1.96% | 833.33 nM -1.21% | 10000 nM -4.64%

C[C@]12CC[C@H](O)C[C@H]1CC[C@@H]1[C@@H]2CC[C@]2(C)[C@@H](C3=CC(=O)OC3)CC[C@]12O [digitoxigenin]
inactive: 1 nM -1.6% | 8.33 nM -1.96% | 100 nM -11.8% | 833.33 nM -13.3% | 10000 nM -19.4%

NC(=S)N/N=C/c1ncccc1N [triapine]
inactive: 1 nM 2.87% | 8.33 nM -0.48% | 100 nM 4.4% | 833.33 nM 3.25% | 10000 nM -6.06%

Cc1c(N)cccc1Cn1ccc(OCCc2cccs2)cc1=O
inactive: 1 nM -0.22% | 8.33 nM 0.73% | 100 nM 1.31% | 833.33 nM 0.66% | 10000 nM -2.07%

CN(C)CCCN1c2ccccc2Sc2ccccc21 [promazine]
inactive: 1 nM 2.47% | 8.33 nM -1.16% | 100 nM 0.93% | 833.33 nM 0.57% | 10000 nM -0.38%

CN(C)C(=N)NCCC[C@H](N)C(=O)O [asymmetrical-dimethylarginine]
inactive: 1 nM -0.33% | 8.33 nM -0.09% | 100 nM -1.65% | 833.33 nM 0.84% | 10000 nM 1.97%

O=C(O)c1ccccc1-c1ccc(C(F)(F)F)cc1 [xenalipin]
inactive: 1 nM -4.08% | 8.33 nM 1.65% | 100 nM 4.8% | 833.33 nM 4.27% | 10000 nM -2.23%

O=c1[nH]cnc2c([C@@H]3N[C@H](CO)[C@@H](O)[C@H]3O)c[nH]c12 [forodesine]
inactive: 1 nM -0.75% | 8.33 nM 0.06% | 100 nM -1.79% | 833.33 nM -1.77% | 10000 nM -2.56%

CCc1cccc(CC)c1NC(=O)N1Cc2[nH]nc(NC(=O)c3ccc(N4CCN(C)CC4)cc3)c2C1
inactive: 1 nM -4.07% | 8.33 nM 1.98% | 100 nM 1.34% | 833.33 nM 1.38% | 10000 nM -0.02%

CC(C)(C)NCc1cc(Nc2ccnc3cc(Cl)ccc23)c2c(c1O)CCCC2 [naphthoquine-phosphate]
inactive: 1 nM -1.58% | 8.33 nM -2.22% | 100 nM -0.22% | 833.33 nM -0.36% | 10000 nM -5.14%

CCC[S+]([O-])c1ccc2[nH]c(NC(=O)OC)nc2c1 (stereo not given) [albendazole-oxide]
inactive: 1 nM 3.02% | 8.33 nM 2.02% | 100 nM 0.87% | 833.33 nM 1.7% | 10000 nM 0.07%

c1ccc(-c2nc(CN3CCN(c4ncccn4)CC3)c[nH]2)cc1
inactive: 1 nM -2.28% | 8.33 nM -0.03% | 100 nM -3.72% | 833.33 nM -0.79% | 10000 nM -1.23%

NS(=O)(=O)c1cc(C(=O)O)cc(N2CCCC2)c1Oc1ccccc1 [piretanide]
inactive: 1 nM 3.5% | 8.33 nM 5.18% | 100 nM 2.39% | 833.33 nM -2.57% | 10000 nM 1%

C[C@@H]([C@H](O)c1ccc(O)cc1)N1CCC(Cc2ccccc2)CC1 (racemic) [ifenprodil]
inactive: 1 nM 2.09% | 8.33 nM -0.2% | 100 nM 0.52% | 833.33 nM 0.72% | 10000 nM -6.19%
